Activity calls are given as the source filed them. How the source made its calls: active means hit-call score of the fitted dose curve at least 0.9, where 1 is the maximum; inactive means score below 0.9.

Holding throughout (conditions): mRNA level, 48 h; actives raise or lower the signal
Read-out in assay [1]: Interleukin 6 Receptor (IL6R), IL6R (gene 3570)
Put plainly: LTEA_HepaRG_IL6R: Life Technologies and Expression Analysis (LTEA) Assay for Interleukin 6 Receptor (IL6R) using HepaRG (AID 2283510). The essentials: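 Concentration-response in human liver HepaRG cells: eight concentrations from 100 uM downward by half-logs, 48 h exposure, 0.5% DMSO vehicle. IL6R mRNA change measured by qRT-PCR and fitted in both directions relative to vehicle.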

Read-out in assay [2]: Potassium channel subfamily K member 1 (KCNK1), KCNK1 (gene 3775)
The experiment in a line: LTEA_HepaRG_KCNK1: Life Technologies and Expression Analysis (LTEA) Assay for Potassium channel subfamily K member 1 (KCNK1) using HepaRG (AID 2283511). The essentials: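 Differentiated human HepaRG cells in serum-free induction medium were exposed in duplicate for 48 h to 8 half-log concentrations up to 100 uM in 0.5% DMSO. KCNK1 mRNA was measured by TaqMan qRT-PCR, normalized to ACTB, GAPDH and POLR2A, and fitted bidirectionally versus DMSO.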

Read-out in assay [3]: Keratin 19 (KRT19), KRT19 (gene 3880)
The experiment in a line: LTEA_HepaRG_KRT19: Life Technologies and Expression Analysis (LTEA) Assay for Keratin 19 (KRT19) using HepaRG (AID 2283512). The essentials:
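Differentiated HepaRG cells in serum-free induction medium, exposed 48 h in duplicate to 8 half-log concentrations up to 100 uM in 0.5% DMSO. KRT19 mRNA by qRT-PCR, normalized to ACTB, GAPDH, POLR2A; bidirectional fit vs DMSO.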

Read-out in assay [4]: JUN Transcription Factor, JUN (gene 3725)
The experiment in a line: LTEA_HepaRG_JUN: Life Technologies and Expression Analysis (LTEA) Assay for JUN Transcription Factor using HepaRG (AID 2283513). Put shortly:
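Human HepaRG liver cells receive test chemicals in 0.5% DMSO for 48 h across an eight-point range topping at 100 uM. Expression changes in JUN are scored in both directions against the DMSO vehicle.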

Read-out in assay [5]: Lipase C (LIPC), LIPC (gene 3990)
Put plainly: LTEA_HepaRG_LIPC: Life Technologies and Expression Analysis (LTEA) Assay for Lipase C (LIPC) using HepaRG (AID 2283514). The essentials:
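Differentiated human HepaRG cells in serum-free induction medium were exposed in duplicate for 48 h to eight concentrations (top 100 uM, half-log steps, 0.5% DMSO). LIPC mRNA was quantified by TaqMan qRT-PCR, normalized to ACTB, GAPDH and POLR2A, with bidirectional fitting versus DMSO.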

Read-out in assay [6]: Lipoprotein lipase (LPL), LPL (gene 4023)
The experiment in a line: LTEA_HepaRG_LPL: Life Technologies and Expression Analysis (LTEA) Assay for Lipoprotein lipase (LPL) using HepaRG (AID 2283515). Put shortly:
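Differentiated human HepaRG cells in serum-free induction medium were exposed in duplicate for 48 h to eight half-log concentrations (top 100 uM) in 0.5% DMSO. LPL mRNA was quantified by TaqMan qRT-PCR, normalized to ACTB, GAPDH and POLR2A.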

Read-out in assay [7]: MicroRNA 122 (MIR122), gene 406906
The experiment in a line: LTEA_HepaRG_MIR122: Life Technologies and Expression Analysis (LTEA) Assay for MicroRNA 122 (MIR122) using HepaRG (AID 2283516). Further: the transcript read is the microRNA miR-122. Put shortly:
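HepaRG, 48 h exposure, 8-pt half-log from 100 uM, 0.5% DMSO; TaqMan qRT-PCR; bidirectional fit vs DMSO.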

Read-out in assay [8]: matrix metalloproteinase-10 (MMP10), MMP10 (gene 4319)
The experiment in a line: LTEA_HepaRG_MMP10: Life Technologies and Expression Analysis (LTEA) Assay for matrix metalloproteinase-10 (MMP10) using HepaRG (AID 2283517). Put shortly: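 HepaRG, collagen I, ~100,000 cells/well; serum-free induction medium; 48 h exposure, duplicate, 8-pt half-log to 100 uM, 0.5% DMSO. Readout: TaqMan qRT-PCR, normalized to ACTB/GAPDH/POLR2A; bidirectional fit vs DMSO.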

Read-out in assay [9]: MYC, MYC (gene 4609)
The experiment in a line: LTEA_HepaRG_MYC: Life Technologies and Expression Analysis (LTEA) Assay for MYC using HepaRG (AID 2283518). Put shortly: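 Differentiated HepaRG cells exposed 48 h in serum-free induction medium to 8 concentrations (top 100 uM, half-log steps; 0.5% DMSO), duplicate. MYC mRNA measured by Fluidigm qRT-PCR, normalized to ACTB, GAPDH, POLR2A; bidirectional fit versus DMSO.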

Read-out in assay [10]: matrix metalloproteinase-3 (MMP3), MMP3 (gene 4314)
Put plainly: LTEA_HepaRG_MMP3: Life Technologies and Expression Analysis (LTEA) Assay for matrix metalloproteinase-3 (MMP3) using HepaRG (AID 2283519). The essentials:
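Differentiated human HepaRG cells, plated 48 h on collagen I, were exposed in duplicate for 48 h in serum-free induction medium to eight half-log concentrations up to 100 uM in 0.5% DMSO. MMP3 mRNA was quantified by TaqMan qRT-PCR, normalised to ACTB, GAPDH and POLR2A.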

Read-out in assay [11]: Paternally Expressed 10 (PEG10), PEG10 (gene 23089)
The experiment in a line: LTEA_HepaRG_PEG10: Life Technologies and Expression Analysis (LTEA) Assay for Paternally Expressed 10 (PEG10) using HepaRG (AID 2283520).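 On AC50: PEG10 transcript by qRT-PCR normalised to ACTB GAPDH and POLR2A.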 The essentials:
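Chemicals tested on HepaRG cells for 48 h, highest concentration 100 uM. PEG10 expression assessed by qRT-PCR relative to DMSO control.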

Read-out in assay [12]: Protein phosphatase 2A (PPP2R4), PTPA (gene 5524)
Put plainly: LTEA_HepaRG_PPP2R4: Life Technologies and Expression Analysis (LTEA) Assay for Protein phosphatase 2A (PPP2R4) using HepaRG (AID 2283522). Put shortly:
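Gene-expression endpoint in HepaRG hepatic cells: 48 h treatment across eight half-log concentrations up to 100 uM in 0.5% DMSO. PPP2R4 mRNA by qRT-PCR, normalized to three endogenous control genes.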

Read-out in assay [13]: Phosphatase and tensin (PTEN), PTEN (gene 5728)
Put plainly: LTEA_HepaRG_PTEN: Life Technologies and Expression Analysis (LTEA) Assay for Phosphatase and tensin (PTEN) using HepaRG (AID 2283523). The essentials:
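Differentiated human HepaRG cells, plated 48 h then switched to serum-free induction medium, were exposed in duplicate for 48 h to eight half-log concentrations up to 100 uM in 0.5% DMSO. PTEN mRNA measured by TaqMan qRT-PCR, normalized to ACTB/GAPDH/POLR2A, bidirectional fit versus DMSO.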

Read-out in assay [14]: solute carrier (SLC22A1), SLC22A1 (gene 6580)
Put plainly: LTEA_HepaRG_SLC22A1: Life Technologies and Expression Analysis (LTEA) Assay for solute carrier (SLC22A1) using HepaRG (AID 2283524). Put shortly: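 Human HepaRG cells were plated 48 h, switched to serum-free induction medium, then exposed in duplicate for 48 h to 8-point half-log series from 100 uM in 0.5% DMSO. SLC22A1 mRNA measured by qRT-PCR, normalized to ACTB/GAPDH/POLR2A, fitted bidirectionally versus DMSO.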

Read-out in assay [15]: Pyruvate Dehydrogenase Kinase 4 (PDK4), PDK4 (gene 5166)
Put plainly: LTEA_HepaRG_PDK4: Life Technologies and Expression Analysis (LTEA) Assay for Pyruvate Dehydrogenase Kinase 4 (PDK4) using HepaRG (AID 2283525). Put shortly: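 Differentiated human HepaRG cells, pre-cultured 48 h, were exposed in duplicate for 48 h in serum-free induction medium to eight half-log concentrations up to 100 uM in 0.5% DMSO. PDK4 mRNA was quantified by qRT-PCR, normalized to ACTB, GAPDH and POLR2A, bidirectional fitting versus DMSO.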

Read-out in assay [16]: NAD(P)H dehydrogenase [quinone] 1 (NQO1), NQO1 (gene 1728)
The experiment in a line: LTEA_HepaRG_NQO1: Life Technologies and Expression Analysis (LTEA) Assay for NAD(P)H dehydrogenase [quinone] 1 (NQO1) using HepaRG (AID 2283526). Put shortly:
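Human HepaRG hepatic cells received chemicals for 48 h in serum-free induction medium with 0.5% DMSO, up to 100 uM. Expression was assessed by TaqMan qRT-PCR against housekeeping controls and fitted bidirectionally against DMSO.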

Read-out in assay [17]: Nuclear factor erythroid 2-related factor 2 (Homo sapiens) (UniProt Q16236)
Put plainly: LTEA_HepaRG_NFE2L2: Life Technologies and Expression Analysis (LTEA) Assay for Nuclear factor erythroid 2-related factor 2 (NFE2L2) Transcription Factor using HepaRG (AID 2283527).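 On outcome: TaqMan qRT-PCR transcript level normalised to ACTB GAPDH and POLR2A housekeeping genes.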 The essentials: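 Differentiated human HepaRG cells in serum-free induction medium were exposed for 48 h to eight concentrations (top 100 uM, half-log dilutions, 0.5% DMSO), in duplicate. NFE2L2 mRNA was quantified by TaqMan qRT-PCR, normalized to ACTB, GAPDH and POLR2A, with bidirectional fitting versus DMSO.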

Read-out in assay [18]: succinate dehydrogenase complex iron sulfur subunit B (SDHB), SDHB (gene 6390)
The experiment in a line: LTEA_HepaRG_SDHB: Life Technologies and Expression Analysis (LTEA) Assay for succinate dehydrogenase complex iron sulfur subunit B (SDHB) using HepaRG (AID 2283528). Put shortly:
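Readout is SDHB transcript level by qRT-PCR, normalised to three housekeeping genes and fitted bidirectionally against 0.5% DMSO vehicle. Human HepaRG cells were treated for 48 h at up to 100 uM.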

Read-out in assay [19]: Signal transducer and activator of transcription 3 (Homo sapiens) (UniProt P40763)
Put plainly: LTEA_HepaRG_STAT3: Life Technologies and Expression Analysis (LTEA) Assay for Signal transducer and activator of transcription (STAT3) using HepaRG (AID 2283529). Put shortly: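 Differentiated human HepaRG cells in serum-free induction medium were exposed in duplicate for 48 h to eight half-log concentrations up to 100 uM in 0.5% DMSO. STAT3 mRNA was quantified by TaqMan qRT-PCR, normalized to ACTB, GAPDH and POLR2A, and fitted bidirectionally against DMSO.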

Sequence of Signal transducer and activator of transcription 3 (Homo sapiens) (P40763 whole entry, looked up): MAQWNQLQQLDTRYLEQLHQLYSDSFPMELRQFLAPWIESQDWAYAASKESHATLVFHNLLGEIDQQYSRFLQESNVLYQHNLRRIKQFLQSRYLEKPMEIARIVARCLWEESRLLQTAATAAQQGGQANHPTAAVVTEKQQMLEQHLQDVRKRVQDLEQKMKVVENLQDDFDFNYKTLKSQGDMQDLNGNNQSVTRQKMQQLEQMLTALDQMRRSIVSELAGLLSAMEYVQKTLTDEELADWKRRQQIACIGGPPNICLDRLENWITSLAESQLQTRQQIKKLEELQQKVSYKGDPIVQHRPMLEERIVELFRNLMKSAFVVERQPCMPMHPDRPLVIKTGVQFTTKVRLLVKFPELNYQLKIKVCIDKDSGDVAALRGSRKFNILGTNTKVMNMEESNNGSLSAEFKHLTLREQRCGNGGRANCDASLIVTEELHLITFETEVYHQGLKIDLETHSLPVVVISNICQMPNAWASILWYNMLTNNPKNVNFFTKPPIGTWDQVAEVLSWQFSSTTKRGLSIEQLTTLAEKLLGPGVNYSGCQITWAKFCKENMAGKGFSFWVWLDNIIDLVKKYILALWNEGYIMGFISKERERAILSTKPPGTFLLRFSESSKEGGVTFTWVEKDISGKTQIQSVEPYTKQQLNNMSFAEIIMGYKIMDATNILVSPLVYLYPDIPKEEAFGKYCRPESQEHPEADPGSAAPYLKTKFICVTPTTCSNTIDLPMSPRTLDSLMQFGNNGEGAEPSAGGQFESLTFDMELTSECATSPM
Sequence of Nuclear factor erythroid 2-related factor 2 (Homo sapiens) (Q16236 whole entry, looked up): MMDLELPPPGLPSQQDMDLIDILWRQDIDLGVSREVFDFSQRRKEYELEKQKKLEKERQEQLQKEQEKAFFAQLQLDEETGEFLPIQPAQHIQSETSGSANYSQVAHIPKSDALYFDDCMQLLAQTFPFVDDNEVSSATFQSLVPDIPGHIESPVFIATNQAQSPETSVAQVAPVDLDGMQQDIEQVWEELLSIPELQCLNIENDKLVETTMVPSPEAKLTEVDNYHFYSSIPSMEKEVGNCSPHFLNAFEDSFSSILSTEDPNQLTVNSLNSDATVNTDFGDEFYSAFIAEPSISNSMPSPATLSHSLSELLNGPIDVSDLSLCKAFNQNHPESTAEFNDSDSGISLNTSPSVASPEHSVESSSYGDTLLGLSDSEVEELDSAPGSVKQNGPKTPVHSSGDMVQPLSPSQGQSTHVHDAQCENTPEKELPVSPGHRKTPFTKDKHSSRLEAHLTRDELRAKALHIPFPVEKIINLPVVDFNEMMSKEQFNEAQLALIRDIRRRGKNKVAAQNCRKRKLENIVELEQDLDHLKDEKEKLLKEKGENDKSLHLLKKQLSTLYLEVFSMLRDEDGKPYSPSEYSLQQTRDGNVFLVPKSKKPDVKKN

For the compound `Cc1c(COC(=O)[C@@H]2[C@H](/C=C(\Cl)C(F)(F)F)C2(C)C)cccc1-c1ccccc1`, the outcome in [1], in assay [2], in assay [3], in assay [4], in assay [5] and in assay [6] was inactive. Further, the result in assay [7], in [8], in assay [9], in [10], in assay [11] and in assay [12] was inactive. Also, the outcome in assay [13], in assay [14], in [15], in [16], in assay [17] and in assay [18] was inactive. Besides, the compound was classed as inactive in assay [19].
In the case of `COCC(=O)N(c1c(C)cccc1C)C(C)C(=O)OC` (configuration not stated), the compound was classed as inactive in assay [1], in assay [2], in assay [3], in assay [4], in assay [5] and in assay [6]. Further, the call in assay [7], in assay [8], in [9], in [10], in [11] and in [12] was inactive. Moreover, the compound was called inactive in assay [13], in assay [14], in [15], in assay [16], in assay [17] and in [18]. For the same compound, the outcome in assay [19] was inactive.
The AC50 is the concentration giving half of the maximal activity seen. For `CCC(C)n1c(=O)[nH]c(C)c(Br)c1=O` (configuration not stated), the half-maximal activity concentration (AC50) in assay [1] is 6.3 µM (active); in assay [3] it was 11.8 µM (active); in assay [5] it was 23.3 µM (active); in assay [6], 14.4 µM (active); in assay [7], 10.4 µM (active); in assay [9] it was 24.8 µM (active). Further, the AC50 in assay [11] is 21.1 µM (active); in assay [14], 19.2 µM (active); in [15], 50 µM (active); in assay [17] it was 7.04 µM (active); in assay [19], 31.8 µM (active). Besides, the compound was called inactive in assay [2], in [4], in assay [8], in [10], in [12] and in [13]. The call in assay [18] was inactive.
In the case of `CC1(C)CON(Cc2ccccc2Cl)C1=O`, the compound was called inactive in assay [1], in [2], in assay [3], in [4], in assay [5] and in assay [6]. Moreover, the compound was called inactive in assay [7], in [8], in [9], in assay [10], in assay [12] and in assay [13]. In addition, the result in [14], in assay [15], in [16], in [17], in [18] and in assay [19] was inactive. The AC50 in assay [11] was 22.5 µM (active).
Consider `Clc1cccc(C(Cl)(Cl)Cl)n1`, for which the result in [1], in [2], in assay [3], in assay [4], in assay [5] and in [6] was inactive. The compound was called inactive in [7], in assay [8], in assay [9], in assay [10], in assay [11] and in assay [12]. Besides, the outcome in assay [13], in assay [14], in [15], in assay [16], in [17] and in [18] was inactive. The outcome in assay [19] was inactive.
For the compound `CC(C)N1C(=O)c2ccccc2NS1(=O)=O`, the outcome in assay [1], in assay [2], in assay [3], in [4], in assay [5] and in assay [6] was inactive. For the same compound, the compound was classed as inactive in assay [7], in assay [8], in assay [9], in [10], in [11] and in assay [12]. The compound was called inactive in assay [13], in assay [14], in assay [15], in assay [16], in assay [17] and in [18]. The compound was classed as inactive in assay [19].
For `CC(C)(C)C(=O)C(Oc1ccc(Cl)cc1)n1cncn1` (configuration not stated), the call in assay [1], in assay [2], in assay [3], in assay [4], in assay [5] and in assay [6] was inactive. Moreover, the call in assay [7], in [8], in assay [9], in assay [10], in assay [11] and in assay [12] was inactive. The call in assay [13], in [14], in assay [15], in [16], in assay [17] and in assay [18] was inactive. Moreover, the result in assay [19] was inactive.

(Values after PubChem BioAssay (EPA / NIEHS).)
